Results filed as inconclusive are left out. Where a call stands in place of a potency, no number is given. Calls of active or inactive are those of the source. Unless noted, calls follow the shape of the dose curve; as a rule, active = well fitted curve in the direction sought with a large enough effect; inconclusive = small, poorly fitted or top-dose-only effect, or another doubt; inactive = no such curve, though single readings can be large; an effect the other way counts as inactive or inconclusive.
What was measured:
[1] = MultiTox-Fluor Cytotoxicity Assay - LYMP1-001 - Dead Cells (AID 946); also: potency is read from the fitted curve at half-maximal effect
Method in brief: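 In this qHTS, 15 uM tetraoctylammonium bromide defined 100% and DMSO defined basal activity. Lymphoblastoid cells (LYMP1-001, 2500 per well) received compound for 16 hr at 37 C before a fluorogenic dead-cell substrate readout at 485/520 nm.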

[2] = MultiTox-Fluor Cytotoxicity Assay - LYMP1-001 - Live Cells (AID 947)
[3] = Cell Viability - LYMP1-002 - Assay at 16 hr (AID 948)
Method in brief: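 LYMP1-002 human lymphoblastoid cells, 2500/well; 5 hr 37 C; cpd 16 hr 37 C; CellTiter-Glo 30 min RT; luminescence (ATP). Concentration-response, Hill-fit AC50. Pos ctrl tetraoctylammonium bromide.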

[4] = biological target: Pyruvate kinase PKM (Homo sapiens) (UniProt P14618); experiment: qHTS Assay for Activators of Human Muscle Pyruvate Kinase (AID 954; active = well fitted curve in the direction sought with a large enough effect, not every such curve was filed as active)
Pyruvate kinase PKM (Homo sapiens), sequence (P14618 whole entry, looked up): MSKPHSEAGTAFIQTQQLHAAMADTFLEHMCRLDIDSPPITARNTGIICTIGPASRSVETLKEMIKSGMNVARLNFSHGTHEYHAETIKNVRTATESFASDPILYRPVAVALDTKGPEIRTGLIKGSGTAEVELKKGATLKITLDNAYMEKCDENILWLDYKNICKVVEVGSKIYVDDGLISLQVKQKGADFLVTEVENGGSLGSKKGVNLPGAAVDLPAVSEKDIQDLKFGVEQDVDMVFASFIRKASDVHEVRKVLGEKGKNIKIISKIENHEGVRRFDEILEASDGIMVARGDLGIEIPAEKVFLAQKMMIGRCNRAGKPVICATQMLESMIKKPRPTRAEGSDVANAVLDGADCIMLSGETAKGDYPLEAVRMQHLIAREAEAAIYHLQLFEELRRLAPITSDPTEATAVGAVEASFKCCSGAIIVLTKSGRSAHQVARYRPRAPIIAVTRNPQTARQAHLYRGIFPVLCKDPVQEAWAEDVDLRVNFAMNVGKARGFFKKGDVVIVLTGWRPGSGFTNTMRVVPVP
Method in brief: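 Enzyme was run at intermediate activity so both inhibitors and activators could be detected. ATP formed from ADP and PEP by 0.1 nM human PKM2 during a 1 h room-temperature incubation was quantified by coupled luciferase luminescence.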

[5] = MultiTox-Fluor Cytotoxicity Assay - LYMP1-002 - Live Cells (AID 955);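 also: cells exposed to compound for 16 hours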; also: potency is read from the fitted curve at half-maximal effect
Method in brief: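 Cytotoxicity in the human lymphoblastoid line LYMP1-002 is measured as loss of live-cell protease activity after 16 h treatment in complete culture medium. AC50 is derived from Hill-equation fits of qHTS concentration-response data.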

[6] = MultiTox-Fluor Cytotoxicity Assay - LYMP1-002 - Dead Cells (AID 960); also: nearly all actives have a fitted effect of over 60% in size; also: potency is read from the fitted curve at half-maximal effect
Method in brief: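 Acute cytotoxicity in a human lymphoblastoid line is scored as rising dead-cell protease signal after 16 hr exposure at 37 C, measured fluorometrically (485/520).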

[7] = MultiTox-Fluor Cytotoxicity Assay - LYMP1-003 - Dead Cells (AID 961);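 also: cells exposed to compound for 16 h at 37 °C; nearly all actives have a fitted effect of over 70% in size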
Method in brief: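 Acute toxicity is scored as increased dead-cell protease activity in human lymphoblastoid LYMP1-003 cells after 16 h compound exposure in complete culture medium. Activity is normalized to DMSO basal and 15 uM tetraoctylammonium bromide as full response.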

[8] = MultiTox-Fluor Cytotoxicity Assay - LYMP1-003 - Live Cells (AID 962);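 also: cells exposed to compound for 16 hours at 37 °C; cytotoxic hits lower the live-cell protease signal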
Method in brief: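 Cells plated at 2500 per well and incubated 5 hr; compounds added and incubated 16 hr at 37 C; MultiTox-Fluor reagent added for 60 min at room temperature; fluorescence of liberated AFC measured at 405/510 nm.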

[9] = Cell Viability - LYMP1-003 - Assay at 24 hr (AID 963)
Method in brief: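 Acute toxicity in LYMP1-003 lymphoblastoid cells: 24 hr compound treatment at 37 C, ATP measured with CellTiter-Glo after 30 min at room temperature. AC50 derived by fitting the Hill equation to qHTS titrations.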

[10] = Cell Viability - LYMP1-003 - Assay at 40 hr (AID 964); also: nearly all actives have a fitted effect of over 60% in size; also: potency is read from the fitted curve at half-maximal effect
Method in brief: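 This qHTS cytotoxicity screen treats human lymphoblastoid cells (LYMP1-003) with compounds for 40 hr and quantifies cellular ATP via luciferase luminescence.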

[11] = Cell Viability - LYMP2-003 (AID 965);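 also: cells exposed to compounds for 24 h before reading; nearly all actives have a fitted effect of over 50% in size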; also: potency is read from the fitted curve at half-maximal effect
Method in brief: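 CellTiter-Glo luminescence (cellular ATP) after 24 h compound exposure at 37 C in complete medium; 2500 cells/well, 5 h settling beforehand. Concentration-response fitted to standard Hill equation for AC50. Tetraoctylammonium bromide served as positive control.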

[12] = Cell Viability - LYMP2-005 (AID 967); also: series mostly up to about 92 µM
Method in brief: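 Steps: seed 2500 LYMP2-005 cells/well, incubate 5 h at 37 C, add compound, incubate 24 h at 37 C, add CellTiter-Glo, wait 30 min at RT, read luminescence. Concentration-response data fitted to Hill equation for AC50.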

[13] = Cell Viability - LYMP2-009 (AID 968); also: nearly all actives have a fitted effect of over 55% in size; also: potency is read from the fitted curve at half-maximal effect
[14] = Cell Viability - LYMP2-011 (AID 969); also: nearly all actives have a fitted effect of over 60% in size; also: potency is read from the fitted curve at half-maximal effect
Method in brief: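 Acute toxicity is scored as a concentration-dependent drop in intracellular ATP of a human lymphoblastoid line after 24 hr treatment. Values are AC50s modeled with the Hill equation.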

[15] = Cell Viability - LYMP2-013 (AID 970); also: nearly all actives have a fitted effect of over 55% in size; also: potency is read from the fitted curve at half-maximal effect
Method in brief: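 Acute toxicity was measured in human lymphoblastoid cells (2500/well) exposed to compound titrations for 24 hr, with ATP luminescence (CellTiter-Glo) as read-out and AC50 fitted by Hill equation.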

[16] = Cell Viability - LYMP2-015 (AID 971); also: nearly all actives have a fitted effect of over 55% in size; also: potency is read from the fitted curve at half-maximal effect
Method in brief: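 Acute toxicity was scored as a concentration-dependent drop in intracellular ATP in lymphoblastoid cells after 24 hr compound exposure in complete medium. Detection used CellTiter-Glo luciferase luminescence.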

[17] = Cell Viability - LYMP2-017 (AID 972);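 also: cells exposed to compound for 24 hours at 37 °C; nearly all actives have a fitted effect of over 55% in size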; also: potency is read from the fitted curve at half-maximal effect
Method in brief: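 Steps: plate 2500 lymphoblastoid cells per well; incubate 5 hr at 37 C; add compound across a concentration series and incubate 24 hr at 37 C; add CellTiter-Glo and read luminescence after 30 min at room temperature; fit Hill curves for AC50.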

[18] = Cell Viability - LYMP2-019 (AID 973); also: nearly all actives have a fitted effect of over 55% in size; also: potency is read from the fitted curve at half-maximal effect
Method in brief: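 Cells plated at 2500/well and allowed 5 hr at 37 C before compound addition. After 24 hr incubation, CellTiter-Glo reagent was added, plates sat 30 min at room temperature, and luminescence was recorded.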

In the case of CCCNC(=O)NS(=O)(=O)c1ccc(Cl)cc1, the Potency [1] is reported as “inactive”, the outcome [2] is reported as “inactive” and the Potency [3] is reported as “inactive”. For the same molecule, the outcome [4] was “inactive”, the Potency [5] was “inactive” and the Potency [6] was “inactive”. For the same molecule, the outcome [7] was “inactive”, the Potency [8] was “inactive” and the Potency [9] was “inactive”. For the same molecule, the Potency [10] was “inactive”, the Potency [11] was “inactive” and the outcome [12] was “inactive”. For the same molecule, the Potency [13] was “inactive”, the Potency [14] was “inactive” and the Potency [15] was “inactive”. The Potency [16] was “inactive”, the Potency [17] was “inactive” and the Potency [18] was “inactive”.
With CC(C)NCC(O)COc1cccc2[nH]ccc12 (stereo not drawn) the outcome [4] was “inactive”.
With CCn1cc(C(=O)O)c(=O)c2ccc(C)nc21 the Potency [1] was “inactive”, the outcome [2] was “inactive” and the Potency [3] was “inactive”. The Potency [5] was “inactive”, the Potency [6] was “inactive” and the outcome [7] was “inactive”. The Potency [8] was “inactive”, the Potency [9] was “inactive” and the Potency [10] was “inactive”. For the same molecule, the Potency [11] was “inactive”, the outcome [12] was “inactive” and the Potency [13] was “inactive”. For the same molecule, the Potency [14] was “inactive”, the Potency [15] was “inactive” and the Potency [16] was “inactive”. The Potency [17] was “inactive” and the Potency [18] was “inactive”.
In the case of C[N+](C)(C)CC(=O)O, the outcome [4] is reported as “inactive”.
With CC(=O)O[C@]1(C(C)=O)CC[C@H]2[C@@H]3C=C(Cl)C4=CC(=O)[C@@H]5C[C@@H]5[C@]4(C)[C@H]3CC[C@@]21C the outcome [2] was “inactive”, the Potency [3] was “inactive” and the Potency [5] was “inactive”. For the same molecule, the Potency [6] was “inactive”, the outcome [7] was “inactive” and the Potency [8] was “inactive”. The Potency [9] was “inactive”, the Potency [10] was “inactive” and the Potency [11] was “inactive”. The Potency [13] was “inactive”, the Potency [14] was “inactive” and the Potency [15] was “inactive”. The Potency [16] was “inactive”, the Potency [17] was “inactive” and the Potency [18] was “inactive”.
With O=c1[nH]cnc2c1ncn2[C@H]1CC[C@@H](CO)O1 the Potency [1] was “inactive”, the outcome [2] was “inactive” and the Potency [3] was “inactive”. For the same molecule, the Potency [5] was “inactive”, the Potency [6] was “inactive” and the outcome [7] was “inactive”. The Potency [8] was “inactive”, the Potency [9] was “inactive” and the Potency [10] was “inactive”. For the same molecule, the Potency [11] was “inactive”, the outcome [12] was “inactive” and the Potency [13] was “inactive”. For the same molecule, the Potency [14] was “inactive”, the Potency [15] was “inactive” and the Potency [16] was “inactive”. For the same molecule, the Potency [17] was “inactive” and the Potency [18] was “inactive”.
With CC/C(=C(\c1ccccc1)c1ccc(OCCN(C)C)cc1)c1ccccc1 the Potency [1] was 50.1 µM (active), the outcome [4] was “inactive” and the Potency [5] was 31.6 µM (active). The Potency [6] was 25.1 µM (active), the Potency [10] was 50.1 µM (active) and the Potency [11] was 39.8 µM (active). The Potency [13] was 50.1 µM (active), the Potency [14] was 50.1 µM (active) and the Potency [15] was 50.1 µM (active). For the same molecule, the Potency [17] was 50.1 µM (active) and the Potency [18] was 50.1 µM (active).
With O=C1NC(=O)C(c2ccccc2)(c2ccccc2)N1 the Potency [1] was “inactive”, the Potency [3] was “inactive” and the outcome [4] was “inactive”. The Potency [5] was “inactive”, the outcome [7] was “inactive” and the Potency [8] was “inactive”. For the same molecule, the Potency [9] was “inactive”, the Potency [10] was “inactive” and the Potency [11] was “inactive”. The outcome [12] was “inactive”, the Potency [13] was “inactive” and the Potency [14] was “inactive”. The Potency [15] was “inactive”, the Potency [16] was “inactive” and the Potency [17] was “inactive”. The Potency [18] was “inactive”.
For O=C(O)Cc1cccc2ccccc12, the Potency [1] was “inactive”, the outcome [2] was “inactive” and the Potency [3] was “inactive”. The Potency [5] was “inactive”, the Potency [6] was “inactive” and the outcome [7] was “inactive”. The Potency [8] was “inactive”, the Potency [9] was “inactive” and the Potency [10] was “inactive”. For the same molecule, the Potency [11] was “inactive”, the outcome [12] was “inactive” and the Potency [13] was “inactive”. For the same molecule, the Potency [14] was “inactive”, the Potency [15] was “inactive” and the Potency [16] was “inactive”. The Potency [17] was “inactive” and the Potency [18] was “inactive”.
With COCCCCC(=NOCCN)c1ccc(C(F)(F)F)cc1 the outcome [4] was “inactive”.
For Clc1ccc(Cn2c(CN3CCCC3)nc3ccccc32)cc1, the outcome [4] was “inactive”.
In the case of O=C(O)CCc1nc(-c2ccccc2)c(-c2ccccc2)o1, the outcome [4] is reported as “inactive”.
With O=C(O)c1cc(O)c2c(c1)C(=O)c1cccc(O)c1C2=O the Potency [1] was “inactive”, the outcome [2] was “inactive” and the Potency [3] was “inactive”. For the same molecule, the Potency [5] was “inactive”, the Potency [6] was “inactive” and the outcome [7] was “inactive”. For the same molecule, the Potency [8] was “inactive”, the Potency [9] was “inactive” and the Potency [10] was “inactive”. The Potency [11] was “inactive”, the outcome [12] was “inactive” and the Potency [16] was 50.1 µM (active).

Source: PubChem BioAssay (NCATS)
